Bioassay records: PubChem BioAssay, National Center for Advancing Translational Sciences (NCATS)
Only some compounds are listed: those with a hit (about 6.5% of all), similar ones and a draw of the others.
HCMV antiviral = blocks human cytomegalovirus replication. HFF cells, HCMV-luciferase reporter, 72 h; hits give low values. activity change, negative = inhibition, % at 57.5 µM. hit rate 4.5% among 410,000. AID 1259415; in the data active = activity change below about -60%; inconclusive = no clear call, values can overlap the other calls; inactive = above about -39%
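Steps: HFFs plated, 16 h 37C; compounds added; HCMV-luciferase added to MOI 1 PFU/cell; 72 h 37C; OneGlo reagent, 5 min room temperature; luminescence read, normalized to controls.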
VACV mCherry inh = inhibitors of vaccinia virus infection (mCherry reporter signal) | Potency, µM (doses to about 36.5 µM), for the others: at the top dose activity change, negative = inhibition, actives largely listed as inhibitors | Vaccinia virus mCherry reporter infection, fluorescence | hit rate 0.63% among 310,000; calls by dose curve; tested in A549 cells; note: potency is the fitted concentration of half-maximal effect; nearly all actives have a fitted effect of over 35% in size
VACV Venus inh = vaccinia inhibition (Venus reporter). Vaccinia virus Venus reporter expression, fluorescence. Potency, µM (top dose mostly 36.5 µM), without a hit: at the highest dose activity change, negative = inhibition, hits mostly inhibitors. hit rate 0.46% among 330,000; calls by dose curve; tested in A549 cells; note: potency is the fitted concentration of half-maximal effect; nearly all actives have a fitted effect of over 30% in size
MARV entry inh = Marburg virus entry inhibition | Marburg virus pseudotyped entry inhibition, cell reporter | hit rate 1.8% among 300,000 | AID 540276 | Potency, µM (series often up to 37.8 µM), inactives show at the top dose activity change, negative = inhibition, actives largely listed as inhibitors; calls by dose curve; tested in HEK293 cells; note: potency is the fitted concentration of half-maximal effect
FMDV inh = foot and mouth disease virus antiviral activity; FMDV antiviral cell-based qHTS; Potency, µM (doses to about 57.9 µM), without a hit: top-dose activity change, negative = inhibition, hits mostly inhibitors; hit rate 1.2% among 410,000; calls by dose curve; tested in HEK293T cells; note: read-out not given here; potency is the fitted concentration of half-maximal effect; nearly all actives have a fitted effect of over 45% in size
Lassa entry inh = inhibitors of Lassa virus binding or cell entry. Lassa virus pseudotype entry inhibition, cell reporter. Potency, µM (titrated, usually from 37.9 µM), for inactives: top-dose activity change, negative = inhibition, actives largely listed as inhibitors. hit rate 1.2% among 300,000. AID 540256; calls by dose curve; tested in HEK293 cells; note: potency is the fitted concentration of half-maximal effect; nearly all actives have a fitted effect of over 50% in size
* marks the source's active call; other numbers are inactive results; [ ] = another dose, or the depositor's remark. % is set by controls: 0 for no effect and ±100 for the full control effect.

How did Fc1ccc(-n2ncc3c(N4CCCCCC4)ncnc32)cc1 do in these assays?
HCMV antiviral: -3; VACV mCherry inh: -1%; VACV Venus inh: -4%; FMDV inh: inconclusive; Lassa entry inh: -1%[46.1 µM]

Results for CN(c1ccc(F)cc1)S(=O)(=O)N1CCCC(C(=O)NCc2ccccc2Cl)C1 (stereo unspecified) ?
HCMV antiviral: -40; VACV mCherry inh: -12%; VACV Venus inh: -5%; FMDV inh: -9%; Lassa entry inh: inconclusive

What do the screens show for `Cc1ccccc1-n1c(=O)n(Cc2ccccc2)c(=O)c2[nH]cnc21`?
HCMV antiviral: 46; VACV mCherry inh: inactive; VACV Venus inh: -17%; MARV entry inh: inconclusive; FMDV inh: -16%; Lassa entry inh: 13µM*

What do the screens show for `CCCCc1nc2c(c3c1C[C@H](C)OC3)CN(S(=O)(=O)c1ccccc1C(=O)OC)CC2`?
MARV entry inh: 22%[14.2 µM]

What do the screens show for `COc1cccc(-c2c(-c3cc(OC)cc(OC)c3)n(C)c3ccc(-c4cnc(OC)nc4)cc23)c1`?
HCMV antiviral: inconclusive; VACV mCherry inh: -12%; VACV Venus inh: -27%; MARV entry inh: -1%; FMDV inh: inconclusive

Results for COCCn1c(SCc2nc3scc(-c4ccc(Cl)cc4)c3c(=O)[nH]2)nnc1-c1cccc(C)c1 ?
HCMV antiviral: inconclusive; VACV mCherry inh: inconclusive; VACV Venus inh: inconclusive; MARV entry inh: inconclusive; FMDV inh: 40µM*; Lassa entry inh: -25%

What do the screens show for `Oc1[nH]c2ccccc2c1N=Nc1c(F)c(F)c(Cl)c(F)c1F`?
HCMV antiviral: -97*; FMDV inh: -5%

Results for Cc1cccc(C(=O)Nc2ccc(C(=O)OCc3cc(=O)n4nc(CC(C)C)sc4n3)cc2)c1 ?
HCMV antiviral: 38; VACV mCherry inh: -15%; VACV Venus inh: -15%; FMDV inh: 30%; Lassa entry inh: 9%[46.1 µM]

How did Cn1c(CN2CCOCC2)nc2cc(NC(=O)COc3ccc([N+](=O)[O-])cc3)ccc21 do in these assays?
HCMV antiviral: -71*; VACV mCherry inh: -9%; VACV Venus inh: -23%; MARV entry inh: inconclusive; FMDV inh: inconclusive; Lassa entry inh: 3%

Results for COc1ccc(C)c2sc(N(Cc3cccnc3)C(=O)CCc3ccccc3)nc12 ?
HCMV antiviral: active; VACV mCherry inh: -16%; VACV Venus inh: -5%; FMDV inh: -7%; Lassa entry inh: 0%[46.1 µM]

How did Cn1cnc([N+](=O)[O-])c1S(=O)(=O)Oc1ccccc1 do in these assays?
HCMV antiviral: 43; VACV mCherry inh: -14%; VACV Venus inh: -7%; MARV entry inh: inconclusive; FMDV inh: 25µM*; Lassa entry inh: inconclusive

How did COc1cc2cc(CNc3ccccc3)c(=O)n(CC(=O)Nc3ccccc3)c2cc1OC do in these assays?
HCMV antiviral: 8; VACV mCherry inh: -5%; VACV Venus inh: 0%; FMDV inh: 9%; Lassa entry inh: 14%[46.1 µM]

What do the screens show for `O=S(=O)(NC1CCSc2ccccc21)c1ccccc1` (stereo unspecified)?
HCMV antiviral: -28; VACV mCherry inh: -29%; VACV Venus inh: -12%; MARV entry inh: inconclusive; FMDV inh: 15%; Lassa entry inh: 1%[46.1 µM]

Results for COc1cccc(N2CCc3c(C)nc4ccc(Cl)cc4c32)c1 ?
HCMV antiviral: -22; VACV mCherry inh: -17%; VACV Venus inh: inconclusive; MARV entry inh: 11µM*; FMDV inh: inconclusive; Lassa entry inh: inconclusive

How did COc1ccccc1CN1C(=O)[C@@H]2Cc3c([nH]c4ccccc34)C(C)(C)N2C1=O do in these assays?
HCMV antiviral: -17; FMDV inh: 28µM*

How did Cc1cc[n+](C(C)C(=O)c2ccc(Cl)cc2)cc1 (stereo unspecified) do in these assays?
HCMV antiviral: -24; VACV mCherry inh: -19%; VACV Venus inh: -12%; MARV entry inh: inconclusive; FMDV inh: -20%; Lassa entry inh: 6%

Results for COc1ccc(NC(=O)c2ccc3c(=O)n(-c4ccc(OC)cc4OC)c(=S)[nH]c3c2)c(OC)c1 ?
HCMV antiviral: -24; VACV mCherry inh: -8%; VACV Venus inh: -26%; MARV entry inh: -24%; FMDV inh: inconclusive; Lassa entry inh: -9%

What do the screens show for `Cc1ccc(S(=O)(=O)NCc2cccnc2)cc1C`?
HCMV antiviral: -86*; VACV mCherry inh: -4%; VACV Venus inh: -11%; MARV entry inh: inconclusive; FMDV inh: 36%; Lassa entry inh: 25%[46.1 µM]

What do the screens show for `COc1ccc(C=NNC(=S)Nc2ccc(F)cc2)cc1OC`?
HCMV antiviral: -61*; VACV mCherry inh: -14%; VACV Venus inh: -19%; MARV entry inh: inconclusive; FMDV inh: -6%; Lassa entry inh: inconclusive

Results for Cc1nc(C)c(CC(=O)N2CCOc3ccc(CN4CCN(c5ccccn5)CC4)cc3C2)s1 ?
VACV mCherry inh: inconclusive; VACV Venus inh: -27%; FMDV inh: inconclusive

How did COC(=O)c1ccc(Cn2cc(/C=C\[N+](=O)[O-])c3ccccc32)o1 do in these assays?
HCMV antiviral: -16; VACV mCherry inh: inactive; VACV Venus inh: -2%; MARV entry inh: inconclusive; FMDV inh: 40µM*; Lassa entry inh: inconclusive
